CYP2C19 inh – human CYP2C19 inhibition | AID 778 | inhibition, % at 5 µM | P33261 | 96,000 tested, 21% active | CYP2C19 Supersomes, luciferin-H EGE luminescence, 30 min;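 active means CYP2C19 inhibition above a set limit at 5 µM in the primary screen, cut at about 50% in these data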;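 further: plate controls were negative control wells for no effect and 2.5 mM tranylcypromine positive control for full effect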
Target sequence (P33261 whole entry, looked up): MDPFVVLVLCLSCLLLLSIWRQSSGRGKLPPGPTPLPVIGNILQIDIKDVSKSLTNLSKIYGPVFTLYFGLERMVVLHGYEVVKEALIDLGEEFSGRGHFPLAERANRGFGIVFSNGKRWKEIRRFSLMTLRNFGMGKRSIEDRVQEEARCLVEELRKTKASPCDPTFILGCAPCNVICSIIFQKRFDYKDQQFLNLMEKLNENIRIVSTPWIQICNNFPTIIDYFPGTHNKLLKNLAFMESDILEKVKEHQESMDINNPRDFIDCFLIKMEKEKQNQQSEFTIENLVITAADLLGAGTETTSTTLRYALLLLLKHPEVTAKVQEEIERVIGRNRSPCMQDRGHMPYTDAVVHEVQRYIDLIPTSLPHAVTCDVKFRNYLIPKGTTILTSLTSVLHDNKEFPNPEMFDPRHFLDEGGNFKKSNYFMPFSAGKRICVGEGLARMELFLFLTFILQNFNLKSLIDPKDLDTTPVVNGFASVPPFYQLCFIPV
CYP2C9 inh – inhibitors of human CYP2C9; P11712; CYP2C9 Supersomes, luciferin-H conversion, luminescence; inhibition, % at 5 µM; 96,000 tested, 20% active;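 active means blocking of liver enzyme CYP2C9 beyond about 50% at 5 µM, limit read from the data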
Measles CPE – protection of cells from measles virus; Measles virus-infected cells, CPE protection, absorbance; protection (pct of control), % at 4 µM; 140,000 tested, 1.5% active; AID 841; in the data active means protection mostly above about 24%, no sharp cut-off; inactive means mostly below about 26%
CYP2C19 act – activators of human cytochrome P450 2C19. AID 1025. activation factor at 5 µM. recombinant CYP2C19, luciferin-H EGE luminescence; hits give high values; 0 = fully inhibited enzyme, 1 = untreated enzyme. 96,000 tested, under 10 active;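 active means activation factor of at least 2 at 5 µM in the primary screen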;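 further: 0 = wells with 2.5 mM tranylcypromine and 1 = vehicle-only wells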
CYP2C9 activ – CYP2C9 (human) activation; P11712; recombinant CYP2C9, luciferin-H conversion, luminescence; hits give high values; factor 1 = untreated enzyme, 0 = blocked; activation factor at 5 µM; 96,000 tested, 1.4% active;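 active means activation factor of 2 or more for CYP2C9 at a 5 µM dose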;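 further: 0 = sulfaphenazole-blocked wells and 1 = vehicle-only wells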
* = called active by the depositor. A selection: hits, their analogues and other compounds. The true share with any hit is near 22%.

`COc1ccc(CCNC(=O)c2cnc3n(c2=O)CCS3)cc1OC` gave Measles CPE 13.
`O=C(NCCc1ccc(Cl)cc1)C1CCCN(S(=O)(=O)c2cnc[nH]2)C1` (stereo not drawn) gave CYP2C19 inh 92*, CYP2C9 inh 86*, Measles CPE 7, CYP2C19 act 0.1 and CYP2C9 activ 0.1.
For O=S(=O)(c1cccc(-c2csc(-c3ccccc3)n2)c1)N1CCOCC1 the results were CYP2C19 inh 47, CYP2C9 inh 61*, Measles CPE 2, CYP2C19 act 0.5 and CYP2C9 activ 0.4.
`CC(C)Nc1nc(Cl)nc(NCCOc2ccccc2)n1` gave Measles CPE 22.
For COc1cc(C(c2c(C)[nH][nH]c2=O)c2c(C)[nH][nH]c2=O)ccc1OS(=O)(=O)c1ccccc1 the results were CYP2C19 inh 23, CYP2C9 inh 37, Measles CPE 4, CYP2C19 act 0.8 and CYP2C9 activ 0.6.
For Cc1sc2ncnc(NCCCO)c2c1C the results were CYP2C19 inh 14, CYP2C9 inh 17, Measles CPE 25, CYP2C19 act 0.9 and CYP2C9 activ 0.8.
Screening CCOC(=O)c1c(-c2ccccc2)csc1NC(=O)c1ccc(N2C(=O)CCC2=O)cc1 returned CYP2C19 inh 15, CYP2C9 inh 50*, Measles CPE 4, CYP2C19 act 0.8 and CYP2C9 activ 0.5.
CCOC(=O)c1cccc(NC(=O)CSc2nnc(CNc3ccc(C)cc3)n2CC)c1 was read as CYP2C19 inh 66*, CYP2C9 inh 70*, Measles CPE 7, CYP2C19 act 0.3 and CYP2C9 activ 0.3.
For Fc1ccc(Cn2nnnc2CN2CCN(C3CCCC3)CC2)cc1 the results were CYP2C19 inh 5, CYP2C9 inh 0, Measles CPE 37, CYP2C19 act 1 and CYP2C9 activ 1.
`CCOc1ccc(-c2nnc3sc(COc4ccccc4)nn23)cc1` gave CYP2C19 inh 17, CYP2C9 inh -10, Measles CPE 25, CYP2C19 act 0.8 and CYP2C9 activ 1.1.
Screening Cc1cccc(NC(=O)CCN2CCOCC2)c1 returned CYP2C19 inh -8, CYP2C9 inh -37, Measles CPE 8, CYP2C19 act 1.1 and CYP2C9 activ 1.4.
`COc1ccc(-c2c(C#N)c(N)nc3c2CCCCCC3)cc1OC` gave CYP2C19 inh -2, CYP2C9 inh 3, Measles CPE 42*, CYP2C19 act 1 and CYP2C9 activ 1.
CS(=O)(=O)N1CCN(C2Cc3ccccc3C2)CC1 was read as CYP2C19 inh 57*, CYP2C9 inh 8, Measles CPE 22, CYP2C19 act 0.4 and CYP2C9 activ 0.9.
For COc1ccc(OC)c(NC(=O)c2cn(C)c(=O)c3cc(OC)c(OC)cc23)c1 the results were CYP2C19 inh 32, CYP2C9 inh 74*, Measles CPE 0, CYP2C19 act 0.7 and CYP2C9 activ 0.3.
COc1ccc(C(=O)N2CCSC2=S)cc1OC was read as CYP2C19 inh 3, CYP2C9 inh -112, Measles CPE 9, CYP2C19 act 1 and CYP2C9 activ 2.1*.
Screening O=C(COc1ccccc1Br)NCc1ccccn1 returned CYP2C19 inh 65*, CYP2C9 inh 37, Measles CPE 63*, CYP2C19 act 0.3 and CYP2C9 activ 0.6.
OC(c1ccc(Cl)cc1)c1nnc(-c2ccccc2)o1 (stereo not drawn) was read as CYP2C19 inh 100*, CYP2C9 inh 88*, Measles CPE 36, CYP2C19 act 0 and CYP2C9 activ 0.1.
COc1ccccc1NC(=O)C(C/C=C(\C)Cl)C(C)=O (stereo not drawn) was read as CYP2C19 inh 23, CYP2C9 inh -40, Measles CPE 13, CYP2C19 act 0.8 and CYP2C9 activ 1.4.
`COc1ccc(-n2cnnc2SCC(=O)Nc2cccc(S(=O)(=O)N3CCCCC3)c2)cc1` gave Measles CPE 1.
Screening CC1CCCCN1Cc1ccc(-c2nn[nH]n2)cc1 (stereo not drawn) returned CYP2C19 inh 0, CYP2C9 inh -8, Measles CPE 11, CYP2C19 act 1 and CYP2C9 activ 1.1.
`c1cc(-c2nnc(-c3ccncc3)o2)ccn1` gave CYP2C19 inh 66*, CYP2C9 inh 12, CYP2C19 act 0.3 and CYP2C9 activ 0.9.
`CC(C)CNc1nnnc2c1sc1nc(N3CCOCC3)c3c(c12)CC(C)(C)SC3` gave CYP2C19 inh 34, CYP2C9 inh 81*, Measles CPE 10, CYP2C19 act 0.7 and CYP2C9 activ 0.2.
Screening CCCCCOC(=O)c1ccc(NC(=O)c2ccco2)cc1 returned CYP2C19 inh 80*, CYP2C9 inh 94*, Measles CPE 11, CYP2C19 act 0.2 and CYP2C9 activ 0.1.
`Cc1ccc(NS(=O)(=O)c2cc(C(=O)Nc3cccc([N+](=O)[O-])c3)ccc2C)cc1` gave Measles CPE 7.
CCOC(=O)c1c(C)[nH]c(N=Nc2ccccc2)c1C was read as CYP2C19 inh 19, CYP2C9 inh 33, Measles CPE 5, CYP2C19 act 0.8 and CYP2C9 activ 0.7.
Screening COc1cccc2cc(C(=O)N3CCN(c4ncccn4)CC3)c(=O)oc12 returned CYP2C19 inh -8, CYP2C9 inh -16, Measles CPE 18, CYP2C19 act 1.1 and CYP2C9 activ 1.2.
CCn1c(=O)n(CC(=O)N(C)Cc2ccccc2)c(=O)c2ccccc21 was read as CYP2C19 inh 65*, CYP2C9 inh 16, Measles CPE 23, CYP2C19 act 0.4 and CYP2C9 activ 0.8.
Nc1nc(SCC(=O)Nc2cccc(Oc3ccccc3)c2)n[nH]1 was read as Measles CPE 20.
Screening CCN(CC)S(=O)(=O)c1cccc(C(=O)NC2CCCCC2)c1 returned CYP2C19 inh 38, CYP2C9 inh 58*, Measles CPE 9, CYP2C19 act 0.6 and CYP2C9 activ 0.4.
O=C(CN1CCN(c2ccc(F)cc2)CC1)Nc1ccc(F)c(F)c1 was read as CYP2C19 inh 31, CYP2C9 inh 32, Measles CPE 10, CYP2C19 act 0.7 and CYP2C9 activ 0.7.
COC(=O)c1cc(NS(=O)(=O)c2ccc(N3CCOCC3)c(N)c2)cc(C(=O)OC)c1 was read as Measles CPE 2.
Screening COc1ccccc1N1CCN(C(=O)c2sc3nc(-c4ccc(F)cc4)cn3c2C)CC1 returned CYP2C19 inh 15, CYP2C9 inh 50*, Measles CPE 16, CYP2C19 act 0.8 and CYP2C9 activ 0.5.
For N#Cc1c2c(c(-c3ccco3)[nH]c1=O)CCCC2 the results were CYP2C19 inh -2, CYP2C9 inh -4, Measles CPE 46*, CYP2C19 act 1 and CYP2C9 activ 1.
`O=C(Nn1c(O)c(C=C2N=c3ccccc3=N2)sc1=S)c1cccc(Cl)c1` gave CYP2C19 inh 2, CYP2C9 inh 15, Measles CPE 1, CYP2C19 act 1 and CYP2C9 activ 0.9.
